Article PMC5540273 (PLoS ONE, 2017)

What was measured:
Settings in all cases: concentration: 1 μM, replicates: in singlicate; n = 1
AMPK-alpha1 = system: T1, AMPK-alpha1
T1 construct: gene PRKAA1

AMPK-alpha2 = system: T2, AMPK-alpha2
T2 construct: gene PRKAA2

ANKK1 = system: ANKK1
ARK5 = system: T3, ARK5
T3 construct: gene NUAK1

ASK1 = system: T4, ASK1
T4 construct: gene MAP3K5

ASK2 = system: T5, ASK2
T5 construct: gene MAP3K6

AURKA = system: AURKA
AURKB = system: AURKB
AURKC = system: AURKC
AXL = system: AXL
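Note: KINOMEscan kinase panel screen.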

Structure (SMILES)	%Inh (AMPK-alpha1)	%Inh (AMPK-alpha2)	%Inh (ANKK1)	%Inh (ARK5)	%Inh (ASK1)	%Inh (ASK2)	%Inh (AURKA)	%Inh (AURKB)	%Inh (AURKC)	%Inh (AXL)
Cc1ccccc1Cn1ccn2c(=O)cc(N3CCOCC3)nc12 [GSK2269905]	0%	1%	10%	5%	0%	0%	0%	30%	0%	9%
Nc1cccc(-c2ccc3c(N)n[nH]c3c2)n1 [GSK2192730]	0%	0%	17%	0%	0%	13%	8%	15%	22%	0%
CNc1cc(-c2ccc3c(N)n[nH]c3c2)nc(N)n1 [GSK2224810]	0%	0%	10%	0%	0%	0%	4%	0%	10%	0%
CNC(=O)c1ccc(C)c(-n2c(C)cc(OCc3ccc(F)cc3F)c(Br)c2=O)c1	0%	5%	0%	0%	15%	0%	0%	0%	0%	0%
CS(=O)(=O)CCNCc1nc(-c2ccc3ncnc(Nc4ccc(OCc5ccccc5)c(Cl)c4)c3c2)cs1.Cl [GW582764]	0%	0%	0%	0%	0%	0%	0%	23%	0%	0%
Cc1c(Cn2c3ccccc3n3c(=O)cc(N4CCOCC4)nc23)cccc1C(F)(F)F [GSK2306394]	0%	0%	0%	8%	0%	8%	0%	9%	14%	5%
CC(=O)c1c(C)c2cnc(Nc3ccc(N4CCNCC4)cn3)nc2n(C2CCCC2)c1=O	0%	0%	0%	0%	0%	0%	0%	0%	0%	0%
Cc1ccc(NC(=O)Nc2ccc(Cl)cc2)cc1-c1ccc(C(=O)Nc2ccncc2)cc1 [GSK1398472]	3%	3%	12%	1%	11%	0%	0%	28%	10%	11%
COc1cc2ncnc(Nc3cccc(Br)c3)c2cc1OC.Cl [GI230329]	0%	0%	8%	17%	0%	6%	6%	0%	6%	10%
Fc1ccc(-c2nn3cccc(F)c3c2-c2ccncc2)cc1 [GW475620]	42%	19%	0%	16%	8%	0%	0%	45%	46%	3%
Cc1cnc(N)c(/C=C/c2cncc(C(=O)NCCc3ccc(Cl)cc3Cl)c2)c1.Cl [GSK190937]	3%	18%	3%	1%	2%	0%	1%		12%	5%
CNc1nc(-c2ccc3c(N)n[nH]c3c2)cc(N2C[C@@H](C(=O)NC3CCCCC3)OC[C@H]2C)n1 [GSK2375584]	6%	0%	8%	23%	12%	0%	9%	16%	12%	0%
COc1ccc(Nc2nccc(N3CCC(NC(=O)c4cc5ccccc5s4)C3)n2)cc1 (centres unmarked) [GSK1379738]	0%	3%	3%	19%	12%	11%	14%	0%	22%	7%
Cc1ccc(NC(=O)Nc2ccccc2)cc1-c1ccc(C(=O)Nc2ccncc2)cc1 [GSK1398471]	15%	11%	0%	13%	10%	4%	15%	0%	0%	11%
c1ccc(-c2ccnc3[nH]ccc23)cc1 [SB-693578]	0%	0%	0%	20%	2%	19%	17%	41%	0%	0%
COC(=O)c1cccc(NC(=O)NC2CCN(c3ccnc(Nc4ccc(OC)cc4)n3)C2)c1 (centres unmarked) [GSK1379746]	0%	0%	0%	31%	22%	0%	10%	25%	28%	0%
O=c1cc(N2CCOCC2)nc2n(Cc3cccc(Cl)c3Cl)c3ccccc3n12 [GSK2299009]	5%	16%	6%	0%	2%	0%	17%	7%	46%	59%
Cc1ccc(-c2nc(Nc3ccncc3)c3ccccc3n2)s1 [GSK189015]	0%	20%	65%	17%	1%	11%	0%	0%	24%	20%

Structure (SMILES)	%Inh (AMPK-alpha1)	%Inh (AMPK-alpha2)	%Inh (ANKK1)	%Inh (ARK5)	%Inh (ASK1)	%Inh (ASK2)	%Inh (AURKA)	%Inh (AURKB)	%Inh (AURKC)	%Inh (AXL)
COc1ccc(CSc2nnc(-c3ccc4c(c3)CCO4)o2)cc1	0%	0%	0%	33%	0%	0%	0%	0%	0%	0%
Cn1cncc1C(=O)NC1CCN(c2ccnc(Nc3ccc(F)cc3)n2)C1 (centres unmarked) [GSK1379717]	0%	12%	0%	9%	10%	3%	0%	23%	8%	0%
Cc1c(Cn2c(C)c(C)n3c(=O)cc(N4CCOCC4)nc23)cccc1C(F)(F)F [GSK2328680]	0%	2%	0%	0%	2%	0%	0%	0%	0%	0%
Cl.Cl.Cl.N#Cc1ccc(CCNc2nccc(-c3cccc(CN4CCNCC4)c3)n2)cc1 [GSK2137462]	25%	14%	15%	17%	20%	4%	20%	0%	15%	44%
CC(C)c1cc(-c2ccc3c(N)n[nH]c3c2)nc(N)n1 [GSK2250882]	0%	0%	8%	0%	0%	7%		18%	56%	0%
CC(=O)c1cccc(NC(=O)NC2CCN(c3ccnc(Nc4ccc(F)cc4)n3)C2)c1 (centres unmarked) [GSK1379710]	0%	0%	19%	31%	20%	0%	12%	0%	21%	5%
Cc1cccc2c(-c3ccncn3)c(-c3ccc(F)cc3)nn12 [GW515532]	3%	16%	0%	0%	0%	0%	0%	0%	18%	10%
COC(=O)C(NC(=O)NC1CCN(c2ccnc(Nc3ccc(F)cc3)n2)C1)c1ccccc1 (centres unmarked) [GSK1379712]	0%	12%	10%	8%	20%	2%	5%	0%	32%	0%
Cn1cncc1-c1cc2c(Nc3ccc(OCc4ccccc4)cc3)ncnc2cn1 [GW281179]	0%	0%	0%	13%	9%	0%	0%	25%	5%	0%
O=C(Nc1n[nH]c2cc(-c3ccsc3)ccc12)C1CC1 [SB-732932]	7%	0%	40%	0%	0%	30%	13%	35%	20%	43%
COc1ccc2cc(-c3nc(-c4ccccc4C(C)C)[nH]c3-c3ccncc3)ccc2c1 [SB-660566]	17%	0%	6%	18%	16%	3%	5%	30%	0%	36%
O=C(Nc1n[nH]c2nc(-c3cccs3)c(Br)cc12)C1CCCC1 [SB-743341]	29%	40%	35%	0%	0%	12%	17%	27%	10%	0%
Nc1ncnc2occ(-c3ccc4c(c3)CCN4C(=O)Cc3cc(F)ccc3F)c12 [GSK2645446]	4%	0%	3%	12%	0%	0%	0%	48%	40%	34%
CC[C@@H]1CO[C@H](C(=O)Nc2ccccc2)CN1c1cc(-c2ccc3c(N)n[nH]c3c2)nc(NC)n1 [GSK2376236]	0%	1%	0%	14%	4%	0%		0%	48%	0%
Cc1ccc(NC(=O)Nc2ccccc2F)cc1-c1ccc(C(=O)Nc2ccncc2)cc1 [GSK1398477]	7%	23%	0%	8%	12%	21%	0%	0%	27%	25%
COc1cccc(C2=C(Nc3cc(Cl)c(O)c(Cl)c3)C(=O)NC2=O)c1 [SB-390767]	8%	0%	0%	26%	4%	7%	0%	0%	8%	0%
COc1ccc(Nc2nccc(N3CCC(NC(=O)C(C)c4ccc(Cl)cc4)CC3)n2)cc1 (centres unmarked) [GSK1379812]	35%	11%	3%	20%	0%	0%	23%	4%	42%	0%
